# Screening data: PubChem, several laboratories
# PrPC TRFRET: reduces human prion protein on the cell surface. P04156. cell surface PrPC, TR-FRET read-out. inhibition, % at 13.8 µM. 370,000 compounds, 0.43% hits. AID 720596; in the data active = inhibition above about 24%
# BJeLR lethal: BJeLR cell viability loss. BJeLR (HRASV12) viability, CellTiter-Glo ATP luminescence, 48 h. inhibition, % (test concentration not listed). AID 1554. 300,000 compounds, 0.17% hits; in the data active = inhibition above about 50%
# RecA splice inh: inhibitors of M. tuberculosis RecA intein splicing. P9WHJ3. cell-free RecA intein splicing, fluorescence. inhibition, % (no concentration beside the values). 290,000 compounds, 0.75% hits; in the data active = inhibition above about 30%
# GDH-TPI inh: counter-screen for M. tuberculosis FBA inhibitors: GDH-TPI coupled enzymes; 360,000 compounds, 1.2% hits; AID 588335; inhibition, % at 4.8 µM; GDH-TPI coupled enzyme counterscreen, NADH absorbance; in the data active = inhibition above about 30%
# FBA Mtb inh: Mtb fructose-bisphosphate aldolase inhibition; AID 588726; purified M. tuberculosis FBA, fluorescence read-out; 360,000 compounds, 2.3% hits; inhibition, % at 1 µM; in the data active = inhibition above about 27%
# Target sequence (P9WQA3 whole entry, looked up): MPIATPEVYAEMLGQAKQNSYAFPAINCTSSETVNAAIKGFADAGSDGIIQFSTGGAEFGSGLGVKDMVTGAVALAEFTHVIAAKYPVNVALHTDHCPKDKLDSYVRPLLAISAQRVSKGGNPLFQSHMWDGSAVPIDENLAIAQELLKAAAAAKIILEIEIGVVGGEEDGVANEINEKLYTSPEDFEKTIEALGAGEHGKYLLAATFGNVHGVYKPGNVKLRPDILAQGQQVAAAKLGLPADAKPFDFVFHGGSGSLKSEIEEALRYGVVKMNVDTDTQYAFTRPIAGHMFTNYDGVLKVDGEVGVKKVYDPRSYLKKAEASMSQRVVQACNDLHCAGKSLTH
# Hits are given with their value; 0 = inactive; - = no result shown; + = active, no number. In the library only some 4.2% were active in any assay of this set; here they are far more common.
SMILES,PrPC TRFRET,BJeLR lethal,RecA splice inh,GDH-TPI inh,FBA Mtb inh
CCOc1ccc(-c2c(C)n(-c3ccc(OCC)cc3)c3[n+]2CCCCC3)cc1,28,70,0,0,0
CC(Oc1ccc2c(c1)oc(=O)c1ccccc12)C(=O)NCCN1CCOCC1 (centres undefined),0,0,0,0,60
COc1ccc(-c2cc(-c3ccccc3)c(C#N)c(S(C)=O)n2)cc1 (centres undefined),0,0,0,31,+
COC(=O)C[C@@H]1CC[C@H]2[C@@H](COc3ccc(NC(=O)Nc4cccc(F)c4)cc3C(=O)N2C)O1,0,-,-,-,-
N#C/C(=C\C=C\c1ccccc1)C(=O)NCc1cccnc1,0,0,0,31,0
Cc1cc(=O)[nH]c2cc(O)ccc12,0,0,0,0,+
CN(C)c1ccc(/C=N/NC(=O)c2ccco2)cc1,0,0,0,47,0
C[C@H]1[C@@H](N(C)CC2CCCCC2)CC[C@@]23CCCN2C(=O)CCC[C@@H]13,0,-,-,-,-
Cc1nc2ccccn2c1C(=O)N/N=C/c1cc(C)n(-c2ccc(Br)cc2)c1C,0,0,0,37,0
COc1ccc(N2CCN(CCCNC(=O)CCc3cccc(F)c3)CC2)cc1,0,-,-,-,-
Cc1nc(NC(=O)c2ccco2)sc1C(=O)Nc1ccc(Br)cc1,-,0,0,51.6,0
O=C(O)c1ccccc1NC(=O)c1cc2ccccc2oc1=O,0,0,0,50,0
CCOC(=O)[C@@]12CCC3=C1N(CCC3)C(=O)[C@H](CC(=O)N1CCN(C(=O)C3CC3)CC1)C2,0,-,-,-,-
COC(=O)c1ccc(COc2ccc(/C=C(\C#N)c3nc4ccccc4[nH]3)cc2OC)o1,0,0,0,32,0
COc1ccc(-n2nc3cc(C)c(N)cc3n2)cc1Cl,0,0,0,36,0
COc1cc(/C=N/N=C2/NC(=O)C(CC(=O)O)S2)ccc1OCc1ccc(Cl)cc1 (centres undefined),0,0,0,51,0
COc1ccc(/C=C(\C#N)C(=O)N2CCOCC2)cc1Br,0,0,0,37,0
COc1cc(/C=C2\SC(=O)N(c3ccc(O)cc3)C2=O)cc(OC)c1OC,0,0,0,48,0
CCc1nnc(NC(=O)Cc2ccc(OC)c(OC)c2)s1,0,0,0,0,0
CCCN1CCS(=O)(=O)N(Cc2cn(Cc3ccccc3)nn2)C(C(=O)OC)C1 (centres undefined),0,-,-,-,-
CC(C)(C)CCN1C[C@@H]2C(CNC(=O)c3cc(Cl)cc(Cl)c3)[C@@H]2C1 (some centres undefined),0,-,-,-,-
CCOC(=O)C(=CNc1cc(OC)ccc1-n1cccc1)C(=O)OCC,0,0,0,36,0
COc1ccc(-n2c3nc4ccccc4nc3c3c(=N)oc(C)nc32)cc1,0,0,72,0,0
O=C(O)c1cc(O)c2c(c1)[C@@H]([C@H]1c3cc(C(=O)O)cc(O)c3C(=O)c3c(O[C@@H]4O[C@H](CO)[C@@H](O)[C@H](O)[C@H]4O)cccc31)c1cccc(OC3O[C@H](CO)[C@@H](O)[C@H](O)[C@H]3O)c1C2=O (some centres undefined),62,0,0,0,0
COc1cc(/C=C2\C(=N)N3N=C(S(=O)(=O)CC(C)C)SC3=NC2=O)ccc1OC(=O)c1ccco1,-,0,32,-,-
SMILES,PrPC TRFRET,BJeLR lethal,RecA splice inh,GDH-TPI inh,FBA Mtb inh
Cc1nc(Nc2ccc(C(=O)O)cc2)sc1-c1ccccc1,0,0,0,37.5,0
O=C1c2ccccc2NC(c2ccc(O)cc2)N1/N=C/c1ccc(O)cc1 (centres undefined),0,0,0,32,0
CCN1CCN(Cc2c(O)c(Cl)cc3c(C)cc(=O)oc23)CC1,0,0,0,0,+
Clc1ncccc1-c1nc2ccccc2n1Cc1ccccc1,-,0,0,0,0
CSc1nc(-c2ccccc2)c(C#N)c(=O)[nH]1,0,0,0,0,0
CC1CCN(C(=O)CN2C(=O)c3cccc4cccc(c34)C2=O)CC1,0,0,0,35,0
CC(=O)Nc1c(-c2ccc(F)cc2)nc2ccccn12,0,0,0,0,0
COc1ccc(C(C#N)=Cc2ccc(NC(C)=O)cc2)cc1,0,-,-,40,0
COc1ccc2c(c1)c(=O)oc1cc(OC(C(=O)O)c3ccccc3)ccc12 (centres undefined),0,0,0,0,+
CCN(C(=O)CN1C(=O)S/C(=C\c2ccc(Cl)cc2)C1=O)C1CCS(=O)(=O)C1 (centres undefined),0,0,0,34,0
O=C(NCCc1ccccc1)c1c(O)c2ccccc2[nH]c1=O,0,0,0,0,0
COc1ccccc1N1C(=O)c2ccccc2NC1C(OC)OC (centres undefined),0,0,0,0,0
CCOC(=O)COc1ccc2cc(C(=O)OCC)c(=O)oc2c1,0,0,-,38,184
COc1ccc(/C=C/C(=O)NC(=S)Nc2ccc(S(=O)(=O)Nc3ccc(OC)nn3)cc2)cc1,0,0,0,39,0
COc1cc(/C=N/NC(=O)c2cc(-c3cccc(OC(C)C)c3)nc3ccccc23)ccc1O,0,0,0,61,0
COC(=O)C1CSC(C(=O)OC)N1C(=O)Nc1ccc(Cl)cc1 (centres undefined),0,0,0,0,103
O=C(Nc1ccc(-c2nnc(-c3ccccc3)o2)cc1)C(F)(F)F,0,0,0,0,0
COC(=O)c1cc(NC(=O)NC2CCCCN(Cc3cccc(Cl)c3)C2=O)cc(C(=O)OC)c1 (centres undefined),0,-,-,-,-
c1ccc(-c2ccc(-c3nc(-c4ccccn4)no3)cc2)cc1,0,81,0,0,0
COc1ccc(-n2c(COc3ccccc3)nnc2SCC(=O)Nc2ccc3c(c2)OCCO3)cc1,0,-,-,-,-
C=CCn1c(SCC(=O)N(CC)C2CCS(=O)(=O)C2)nc2ccccc2c1=O (centres undefined),0,0,0,0,0
OC(c1ccccc1)(c1ccccc1)C1CCN(CCCNc2ccccc2F)CC1,0,-,-,-,-
COC(=O)c1ccc(NC(=O)C2CC3CCC2C3)cc1 (centres undefined),0,0,0,0,0
Cc1ccc(S(=O)(=O)CCC(=O)Oc2ccc3c(C)cc(=O)oc3c2)cc1,0,0,0,0,+
O=[N+]([O-])c1ccc(OCCCN2CCC(C(O)(c3ccccc3)c3ccccc3)CC2)c(Cl)c1,0,-,-,-,-
SMILES,PrPC TRFRET,BJeLR lethal,RecA splice inh,GDH-TPI inh,FBA Mtb inh
CC1(C)CC(NC(=O)Nc2ccc([N+](=O)[O-])cc2)CC(C)(C)N1,0,0,0,31.7,0
COc1ccc(CCNc2oc(-c3cccc4ccccc34)nc2P(=O)(OC)OC)cc1OC,0,0,0,0,188.2
COC(=O)C1=C(C)N(Cc2ccccc2C(F)(F)F)C(=NCc2cc(OC)c(OC)c(OC)c2)NC1c1ccccc1 (centres undefined),0,-,-,-,-
COc1ccc(S[C@]2(C(=O)N3CCCC3)CC(=O)N(c3ccccc3OC)[C@@H]2c2ccc(OC)cc2)cc1,0,-,-,-,-
Cc1ccc2nc(COC(=O)c3ccc(Cl)nc3)cc(=O)n2c1,0,-,-,0,0
Cc1nc2ccccn2c1C(=O)N/N=C/c1ccccc1,0,0,0,0,0
COC(=O)[C@H]1C[C@@]2(c3ccccc3)c3ccccc3N[C@H]2N1,0,-,-,-,-
COc1ccc(-c2nnc(NC(=O)c3c(OC)cccc3OC)s2)cc1,0,0,0,0,0
